Data on 65 compounds can be found in the antibiotic and cytotoxicity screens of Wong et al. (2023).

Screen size: about 39,000 compounds; about 3,300 (8.5%) were called active. The sample as a whole holds a higher share of actives than the screen did.

The test concerns HepG2. The experiment in a line: cytotoxicity call (relative viability < 0.9). To be noted: 10 µM.
For `O=C(C[C@@H]1CC[C@H]2[C@@H](COC[C@H](O)CN2Cc2ccccc2F)O1)N[C@@H]1CCN(Cc2ccccc2)C1`, the cytotoxicity call was “inactive”.
Consider `CC1CCN(S(=O)(=O)c2c[nH]cn2)CC1`, for which the cytotoxicity call was “inactive”.
For `Cc1noc(C)c1S(=O)(=O)N(C)C[C@H]1OCCCC[C@@H](C)Oc2ccc(N(C)C)cc2C(=O)N([C@@H](C)CO)C[C@@H]1C`, the cytotoxicity call is “inactive”.
Next, `Cc1ccc2c(c1)/C(=C/c1ccncc1)c1cc3ccccc3nc1-2`: “active”; `C[C@H]1CN([C@@H](C)CO)C(=O)Cc2cc(NC(=O)Nc3cccc4ccccc34)ccc2O[C@H]1CN(C)S(=O)(=O)c1cccs1`: “inactive”.
For `CCCC#Cc1cnc2c(c1)C(=O)N([C@@H](C)CO)C[C@@H](C)[C@H](CN(C)C(=O)c1ccc3c(c1)OCO3)O2`, the cytotoxicity call is “inactive”.
In the case of `COc1ccc(S(=O)(=O)N(C)C[C@H]2Oc3ccc(NC(=O)c4ccncc4)cc3CC(=O)N([C@H](C)CO)C[C@H]2C)cc1`, the cytotoxicity call is “inactive”.
Turning to `C[C@H](CO)N1C[C@H](C)[C@H](CN(C)C(=O)Nc2cccc3ccccc23)OCCCC[C@H](C)Oc2ccc(NC(=O)NC3CCCCC3)cc2C1=O`, the cytotoxicity call was “active”.
Consider `CC(C)(C)S(=O)N1Cc2cc(C(=O)Nc3ccc(-c4ccccc4)cc3)nc(-c3cccc(-c4cccc(F)c4)c3)c2[C@@H]1CCO` (stereo not given in full), for which the cytotoxicity call is “active”.
The value for `C[C@@H]1CN([C@@H](C)CO)C(=O)Cc2cc(NS(=O)(=O)c3cccs3)ccc2O[C@H]1CN(C)Cc1ccncc1` was “inactive”; that for `C[C@@H]1CN([C@H](C)CO)C(=O)c2cc(NS(=O)(=O)c3ccccc3)ccc2O[C@@H](C)CCCCO[C@H]1CN(C)C(=O)Nc1ccc(C(F)(F)F)cc1` was “inactive”.
With `CCS(=O)(=O)Nc1ccc2c(c1)C(=O)N(C)C[C@H](OC)[C@@H](C)CN(CCC(F)(F)F)[C@@H](C)CO2`, the cytotoxicity call is “inactive”.
As to `COc1cc(/C=C/C(=O)N2CCC=CC2=O)cc(OC)c1OC(=O)CCCCCCCCCCC(=O)Oc1c(OC)cc(/C=C/C(=O)N2CCC=CC2=O)cc1OC`, the cytotoxicity call is “inactive”.
As for `C[C@H](CO)N1C[C@H](C)[C@@H](CN(C)CC2CC2)OCCCC[C@H](C)Oc2ccc(NC(=O)Nc3ccccc3)cc2C1=O`, the cytotoxicity call is “inactive”.
Next, `C[C@@H]1CN([C@@H](C)CO)C(=O)c2cc(NC(=O)Nc3ccc(C(F)(F)F)cc3)ccc2O[C@H]1CN(C)Cc1ccc(C(=O)Nc2ccccc2N)cc1`: “active”; `Cc1ccc(S(=O)(=O)Nc2ccc3c(c2)C(=O)N([C@@H](C)CO)C[C@@H](C)[C@H](CN(C)S(=O)(=O)c2ccc(F)cc2)O3)cc1`: “inactive”.
For `CN1C(=O)c2cc(NC(=O)c3ccc(C(F)(F)F)cc3)ccc2OC[C@H]2O[C@H](CC(=O)NC3Cc4ccccc4C3)CC[C@@H]21`, the cytotoxicity call was “inactive”.
Next, `COc1ccc(S(=O)(=O)Nc2cccc3c2O[C@@H](CN(C)S(=O)(=O)c2cn(C)cn2)[C@H](C)CN([C@@H](C)CO)C3=O)cc1`: “inactive”; `C[C@@H]1CN([C@H](C)CO)C(=O)c2cc(NC(=O)Cc3ccccc3)ccc2O[C@@H](C)CCCCO[C@@H]1CN(C)Cc1ccc(Cl)c(Cl)c1`: “inactive”.
Next, `C[C@@H]1CCCCO[C@@H](CN(C)C(=O)C2CCCCC2)[C@@H](C)CN([C@H](C)CO)C(=O)c2cc(NC(=O)Nc3ccc(F)cc3)ccc2O1`: “inactive”; `C[C@H](CO)N1C[C@H](C)[C@@H](CN(C)Cc2ccc(C(=O)O)cc2)Oc2c(NC(=O)c3cnccn3)cccc2C1=O`: “inactive”; `COc1cccc(NC(=O)N[C@H]2C=C[C@@H](CC(=O)N3CCN(C)CC3)O[C@H]2CO)c1`: “inactive”.
Take `Cc1ccc(S(=O)(=O)N(C)C[C@H]2OCCCC[C@@H](C)Oc3ccc(NC(=O)Nc4c(C)noc4C)cc3C(=O)N([C@H](C)CO)C[C@@H]2C)cc1`: the cytotoxicity call is “inactive”.
As to `C[C@H](CO)N1C[C@H](C)[C@H](CN(C)Cc2ccccc2)Oc2ccc(NC(=O)Nc3ccc(C(F)(F)F)cc3)cc2C1=O`, the cytotoxicity call was “active”.
Take `C[C@H](CO)N1C[C@H](C)[C@@H](CN(C)C(=O)NC2CCCCC2)OCCCC[C@H](C)Oc2ccc(NC(=O)Cc3ccccc3)cc2C1=O`: the cytotoxicity call is “inactive”.
For the compound `C[C@@H]1CN([C@@H](C)CO)C(=O)c2cc(NC(=O)C3CC3)ccc2O[C@@H]1CN(C)S(=O)(=O)c1cccs1`, the cytotoxicity call is “inactive”.
For the compound `COCC#Cc1ccc([C@@H]2[C@H](CO)N3C(=O)CN(C(=O)c4ccncc4)C[C@@H]23)cc1`, the cytotoxicity call is “inactive”.
Turning to `Cc1ccc(S(=O)(=O)N(C)C[C@H]2OCCCC[C@@H](C)Oc3ccc(NC(=O)C4CCCCC4)cc3C(=O)N([C@H](C)CO)C[C@@H]2C)cc1`, the cytotoxicity call was “active”.
Regarding `C[C@@H]1CN([C@H](C)CO)C(=O)c2cc(NC(=O)Cc3cn(C)c4ccccc34)ccc2O[C@H]1CN(C)Cc1ccc(-c2ccccc2)cc1`, the cytotoxicity call is “inactive”.
As for `CC(C)CC#Cc1ccc2c(c1)O[C@@H](CN(C)S(=O)(=O)c1cccc(F)c1)[C@H](C)CN([C@H](C)CO)S2(=O)=O`, the cytotoxicity call was “inactive”.
With `C[C@H]1CN([C@@H](C)CO)S(=O)(=O)c2ccc(C3=CCCCC3)cc2O[C@@H]1CN(C)S(=O)(=O)c1cn(C)cn1`, the cytotoxicity call was “inactive”.
Take `COc1ccc(S(=O)(=O)Nc2ccc3c(c2)C(=O)N([C@H](C)CO)C[C@@H](C)[C@H](CN(C)C(=O)NC2CCCCC2)OCCCC[C@@H](C)O3)cc1`: the cytotoxicity call is “inactive”.
In the case of `O=C(OC[C@H]1O[C@@H](OC(=O)c2cc(O)c(O)c(O)c2)[C@H](O)[C@@H](OC(=O)c2cc(O)c(O)c(O)c2)[C@@H]1O)c1cc(O)c(O)c(O)c1`, the cytotoxicity call is “active”.
Take `C=CCOC(=O)[C@@H]1[C@H]2C(=O)O[C@H](c3ccccc3)[C@H](c3ccccc3)N2[C@H](c2ccc(OCCOC(=O)[C@@H]3C[C@@H]4C(=O)N[C@@H](CCCCNC(C)=O)C(=O)N4[C@@H]3c3ccc(O)cc3)cc2)[C@@]12C(=O)Nc1ccccc12`: the cytotoxicity call was “inactive”.
Consider `COCC#Cc1ccc([C@@H]2[C@@H](CO)N3C(=O)CN(C(=O)C4CCOCC4)C[C@@H]23)cc1`, for which the cytotoxicity call was “inactive”.
`Cc1noc(C)c1NC(=O)N(C)C[C@H]1Oc2ncc(C#CCC(C)C)cc2C(=O)N([C@@H](C)CO)C[C@H]1C`: the cytotoxicity call is “inactive”.
Take `CC(=O)n1cc([C@@H]2C=C(C(=O)N3CCCCCCC3)O[C@H](OCc3ccc(CO)cc3)C2)c2ccccc21`: the cytotoxicity call was “inactive”.
In the case of `COc1ccccc1OCC(O)CN1CCN(CC(=O)Nc2c(C)cccc2C)CC1.Cl.Cl` (stereo not given), the cytotoxicity call is “inactive”.
The value for `C[C@@H]1CCCCO[C@@H](CN(C)C(=O)Nc2ccc(C(F)(F)F)cc2)[C@H](C)CN([C@H](C)CO)C(=O)c2cc(NC(=O)NC3CCCCC3)ccc2O1` was “active”.
`C[C@H](CO)N1C[C@H](C)[C@H](CN(C)Cc2ccc(C(F)(F)F)cc2)Oc2ccc(NC(=O)Nc3ccccc3)cc2C1=O`: the cytotoxicity call was “active”.
As for `C[C@@H]1CCCCO[C@@H](CN(C)C(=O)Nc2cccc3ccccc23)[C@H](C)CN([C@H](C)CO)C(=O)c2cc(NS(=O)(=O)c3ccccc3)ccc2O1`, the cytotoxicity call was “active”.
With `CCN(CC)CCOC(=O)C(Cc1cccc2ccccc12)CC1CCCO1.O=C(O)C(=O)O` (stereo not given), the cytotoxicity call was “active”.
`CO[C@@H]1CN(C)C(=O)c2cc(NS(=O)(=O)c3ccccc3)ccc2OC[C@H](C)N(C(=O)NC(C)C)C[C@H]1C`: the cytotoxicity call was “inactive”.
Consider `CC(C)n1c(C=CC(O)CC(O)CC(=O)[O-])c(-c2ccc(F)cc2)c2ccccc21.[Na+]` (stereo not given), for which the cytotoxicity call is “active”.
The value for `COc1cccc(OC)c1OCCNCCO` was “inactive”; that for `C[C@H]1CN([C@@H](C)CO)C(=O)Cc2cc(NC(=O)Nc3cccc4ccccc34)ccc2O[C@@H]1CN(C)Cc1ccc2c(c1)OCO2` was “inactive”.
As to `C=CCC[C@H](Cc1ccc(F)cc1)C(=O)O[C@H](CNC(=O)[C@H](CC=C)CC(=O)N(CCO)Cc1ccccc1)c1ccccc1`, the cytotoxicity call is “inactive”.
`C[C@@H]1CN([C@H](C)CO)C(=O)c2cc(NC(=O)Nc3ccc(C(F)(F)F)cc3)ccc2O[C@@H]1CN(C)CC1CCCCC1`: the cytotoxicity call is “active”.
Regarding `COc1ccc(NC(=O)N(C)C[C@H]2OCCCC[C@H](C)Oc3ccc(NS(=O)(=O)c4ccc(C)cc4)cc3C(=O)N([C@H](C)CO)C[C@@H]2C)cc1`, the cytotoxicity call was “inactive”.
Consider `COc1ccc(CN(C)C[C@H]2OCCCC[C@H](C)Oc3ccc(NC(=O)Nc4cccc5ccccc45)cc3C(=O)N([C@H](C)CO)C[C@@H]2C)cc1`, for which the cytotoxicity call is “inactive”.
`CCCN(C)C[C@@H]1OCCCC[C@@H](C)Oc2ccc(NC(=O)CCC(F)(F)F)cc2C(=O)N([C@@H](C)CO)C[C@@H]1C`: the cytotoxicity call is “inactive”.
In the case of `C[C@H]1CN([C@@H](C)CO)C(=O)Cc2cc(NC(=O)CCCCCC(=O)Nc3ccccc3N)ccc2O[C@@H]1CN(C)Cc1ccc(Oc2ccccc2)cc1`, the cytotoxicity call was “inactive”.
As for `CCc1nc(C(N)=O)c(Nc2ccc(N3CCC(N4CCN(C)CC4)CC3)c(OC)c2)nc1NC1CCOCC1`, the cytotoxicity call is “active”.
As for `Cc1noc(C)c1S(=O)(=O)Nc1ccc2c(c1)C(=O)N([C@H](C)CO)C[C@H](C)[C@H](CN(C)C(=O)Nc1ccc(F)cc1)OCCCC[C@H](C)O2`, the cytotoxicity call is “inactive”.
Take `Br.Cc1ccc(Sc2ccccc2N2CCNCC2)c(C)c1`: the cytotoxicity call is “active”.
In the case of `OC[C@H]1CCCN1CC1CC1`, the cytotoxicity call was “inactive”.
`C[C@H]1CN([C@@H](C)CO)C(=O)Cc2cc(NC(=O)Cc3ccccc3)ccc2O[C@@H]1CN(C)Cc1ccc(C(F)(F)F)cc1`: the cytotoxicity call is “inactive”.
Regarding `C[C@H]1CCCCO[C@H](CN(C)C(=O)NC2CCCCC2)[C@@H](C)CN([C@@H](C)CO)C(=O)c2cc(NC(=O)NC3CCCCC3)ccc2O1`, the cytotoxicity call was “inactive”.
On to `COc1cccc(S(=O)(=O)N(C)C[C@@H]2Oc3ncc(-c4ccccc4)cc3C(=O)N([C@H](C)CO)C[C@@H]2C)c1`, for which the cytotoxicity call is “inactive”.
The value for `O=C(C[C@@H]1C[C@H]2c3cc(NC(=O)C4CCOCC4)ccc3O[C@H]2[C@H](CO)O1)NCc1cc(F)ccc1F` was “inactive”.
In the case of `C[N+](C)(C)CCCCCCNC(=O)[C@H]1C[C@H]2C(=O)N3CCC[C@H]3C(=O)N2[C@H]1c1cccc(OCCO)c1`, the cytotoxicity call is “inactive”.
As to `COc1cc(NS(C)(=O)=O)ccc1Nc1c2ccccc2nc2ccccc12`, the cytotoxicity call is “active”.
Take `Cc1ccc(S(=O)(=O)N(C)C[C@@H]2Oc3cc(C#Cc4ccncc4)ccc3S(=O)(=O)N([C@H](C)CO)C[C@@H]2C)cc1`: the cytotoxicity call was “active”.
The value for `C[C@H](CO)N1C[C@H](C)[C@H](CN(C)Cc2ccc(C(F)(F)F)cc2)OCCCC[C@H](C)Oc2ccc(NC(=O)Nc3ccccc3)cc2C1=O` was “active”; that for `COc1ccc(S(=O)(=O)Nc2ccc3c(c2)C(=O)N([C@H](C)CO)C[C@@H](C)[C@@H](CN(C)C(=O)NC(C)C)O3)cc1` was “inactive”.
